# Measurements as given in PubChem BioAssay (NCI).
# Compounds without any hit were thinned out: in the full panel of roughly 83,000, 20% have a hit.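 Negative percent growth values reflect cell death: -40 means 40% of the cells present at the start died, and -100 means all died.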 Values without a mark were called inactive. Calls of active or inactive are those of the source. How the source made its calls: active means growth percent below 10; inactive means the rest.
# Assays:
# Experiment in all cases: NCI-60 one-dose screen, 48 h (100 = growth as untreated, 0 = no growth, -100 = all killed)
# Conditions in all cases: 10 µM unless noted
# [1] = test system: DU-145 prostate
# [2] = test system: K-562 leukemia
# [3] = test system: MALME-3M melanoma
# [4] = test system: MDA-MB-231 breast
# [5] = test system: RXF 393 renal
# [6] = test system: SF-268 CNS
# [7] = test system: SF-295 CNS
# [8] = test system: UACC-257 melanoma
# [9] = test system: M14 melanoma
# [10] = test system: HCT-15 colon
# [11] = test system: HT29 colon
# [12] = test system: SNB-75 CNS
# [13] = test system: SNB-19 CNS
# [14] = test system: U251 CNS
# [15] = test system: PC-3 prostate
# [16] = test system: SK-MEL-5 melanoma
# [17] = test system: UACC-62 melanoma
# [18] = test system: SK-MEL-28 melanoma
# [19] = test system: LOX IMVI melanoma
Structure (SMILES),growth [1],growth [2],growth [3],growth [4],growth [5],growth [6],growth [7],growth [8],growth [9],growth [10],growth [11],growth [12],growth [13],growth [14],growth [15],growth [16],growth [17],growth [18],growth [19]
CCOC(=O)/C=C/C(=O)[C@H](CC(C)C)NC(=O)[C@H](Cc1ccccc1)NC(=O)OCc1ccccc1,68.3%,5.9% (active),103%,63.5%,26.8%,84.8%,99.7%,70.7%,65.6%,15.5%,57.9%,69.2%,93.7%,50.8%,68.3%,97.5%,14.4%,34.7%,
NCc1cn2cc(Cl)sc2n1,114%,95%,103%,112%,98.9%,111%,102%,105%,108%,98.6%,105%,92.6%,112%,93.2%,92.3%,103%,110%,104%,
CC(=O)Oc1ccc(Nc2c3ccccc3nc3ccccc23)cc1,8.74% (active),6.78% (active),-33.2% (active),23.6%,-2.55% (active),22%,-21.8% (active),-25.7% (active),20.7%,1.67% (active),-38.4% (active),2.16% (active),16.1%,8.7% (active),7.48% (active),-73.2% (active),,25.8%,-34.8% (active)
COc1cc(-c2c3sc(=O)[nH]c3nc3c2c(=O)[nH]n3C(C)C)cc2c1OCO2,119%,97.6%,121%,101%,94.5%,115%,83.5%,99.2%,114%,101%,103%,85.2%,107%,103%,117%,96.9%,105%,99.2%,
CC(=O)C1=C(O)C=C2Oc3c(C(=O)/C=C/c4cc(C(F)(F)F)cc(C(F)(F)F)c4)c(O)c(C)c(O)c3[C@]2(C)C1=O,-71.4% (active),-20.7% (active),-65.6% (active),-38.8% (active),-48.6% (active),-18.1% (active),-17.4% (active),-51.4% (active),-59.1% (active),-73% (active),-42.4% (active),-28.3% (active),-17.5% (active),-48.1% (active),-8.91% (active),-93.9% (active),-64.8% (active),-72.4% (active),
Cc1ccn2c(-c3csc(Nc4cccc(O)c4)n3)c(C)nc2c1,17.7%,2.56% (active),65.4%,-1.81% (active),0.213% (active),39.5%,16.3%,77.2%,16%,17.1%,61.7%,-2.73% (active),49.2%,28.6%,26.6%,-42.9% (active),21.5%,37.7%,
